In PubChem BioAssay (Tox21):
Values joined by “and” are separate entries in the source; they are usually repeats but may differ in a detail not shown here. Equal values may be shown once. Results filed as inconclusive are left out. Active and inactive are the calls of the source. Unless noted, calls follow the shape of the dose curve; as a rule, active = well fitted curve in the direction sought with a large enough effect in the repeat runs; inconclusive = weak or mixed curves; inactive = no such curve, though single readings can be large; an effect the other way counts as inactive or inconclusive.

How the values were obtained:
[1] = target: Progesterone receptor (Homo sapiens) (UniProt P06401); experiment: qHTS assay to identify small molecule agonists of the progesterone receptor (PR) signaling pathway (AID 1346784; calls by dose curve; also: nearly all actives have a fitted effect of over 30% in size)
Method in brief: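 Reporter assay, GripTite PR-UAS-bla HEK 293T cells: 16 hr exposure to DMSO-dissolved compounds at 37C, 5% CO2, in steroid-depleted (2% charcoal-stripped FBS) medium; beta-lactamase measured by FRET fluorescence.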

[2] = target: Progesterone receptor (Homo sapiens) (UniProt P06401); experiment: qHTS assay to identify small molecule antagonists of the progesterone receptor (PR) signaling pathway (AID 1346795; active = well fitted inhibition curve with a large enough effect in the signal ratio in the repeat runs, not every such curve was filed as active; the % refers to the signal ratio; also: potency is read from the fitted curve at half-maximal effect)
Method in brief: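 Stimulus R5020 at 1 nM final; cells HEK293T PR-UAS-bla; medium with 2% charcoal-stripped FBS; compound exposure 16 hr at 37C, 5% CO2; detection by FRET beta-lactamase substrate, 2 hr, room temperature.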

[3] = qHTS assay to identify small molecule antagonists of the progesterone receptor (PR) signaling pathway - cell viability counter screen (AID 1346798); also: nearly all actives have a fitted effect of over 50% in size; also: potency is read from the fitted curve at half-maximal effect
Method in brief: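 In the same plates used for the beta-lactamase readout, cell viability of compound- and R5020-treated PR-UAS-bla HEK293T cells (16 hr, 37C) was assessed by CellTiter-Glo luminescence.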

[4] = qHTS assay to identify small molecule agonists of the progesterone receptor (PR) signaling pathway - cell viability counter screen (AID 1346799; calls by dose curve; also: nearly all actives have a fitted effect of over 45% in size; also: potency is read from the fitted curve at half-maximal effect)
Method in brief: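 Multiplexed viability read: CellTiter-Glo luminescence, 30 min RT, following LiveBLAzer FRET measurement on PR-UAS-bla HEK293T cells exposed to compounds 16 hr.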

[5] = qHTS assay to identify small molecule antagonists of the TGF-beta/Smad signaling pathway - cell viability counter screen (AID 1346824); also: nearly all actives have a fitted effect of over 50% in size
Method in brief: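 SBE-bla HEK 293T cells were plated overnight at 37 C, then given compounds in DMSO plus TGF-beta1 (added as 0.25 ng/mL solution) for 5 hr. After the bla read, CellTiter-Glo was added to the same wells and luminescence read after 30 min at room temperature.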

[6] = qHTS assay to identify small molecule agonists of the TGF-beta/Smad signaling pathway - cell viability counter screen (AID 1346829); also: top concentration of the series differs between compounds; nearly all actives have a fitted effect of over 45% in size
Method in brief: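 In parallel with the Smad reporter read, viability of HEK 293T cells stably carrying SBE-bla is quantified by ATP luminescence following 5 hr compound treatment.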

[7] = qHTS assay to identify small molecule agonists of the TGF-beta/Smad signaling pathway (AID 1346859; active = well fitted activation curve with a large enough effect in the signal ratio in the repeat runs, not every such curve was filed as active; the % refers to the signal ratio; also: series mostly up to about 77 µM)
Method in brief: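 Screening used HEK 293T SBE-bla cells at 4,000/well. Test agents: 5 hr, 37 C. Detection: FRET substrate, 2 hr RT, then excitation 405 nm with emissions at 460 and 530 nm.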

[8] = target: Thyrotropin-releasing hormone receptor (Homo sapiens) (UniProt P34981); experiment: qHTS assay to identify small molecule antagonists of the thyrotropin-releasing hormone receptor (TRHR) signaling pathway (AID 1346877; active = well fitted inhibition curve with a large enough effect in the repeat runs, not every such curve was filed as active; also: series mostly up to about 51 µM)
Method in brief: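 TRHR-expressing HEK293 cells loaded with calcium dye for 2 h at 37 C; compounds pre-incubated 5 min at room temperature before TRH challenge at 1 nM final. Intracellular calcium fluorescence read kinetically for 3 min; 15 concentrations in triplicate.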

[9] = target: Thyrotropin-releasing hormone receptor (Homo sapiens) (UniProt P34981); experiment: qHTS assay to identify small molecule agonists of the thyrotropin-releasing hormone receptor (TRHR) signaling pathway (AID 1346891; calls by dose curve; also: series mostly up to about 58 µM)
Method in brief: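 Readout was intracellular calcium fluorescence in TRHR-Hek293 cells. Cells were incubated 18 h, dye-loaded 2 h at 37 °C, and treated with compound in agonist mode.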

[10] = Human pregnane X receptor (PXR) small molecule agonists, qHTS cell viability counter screen (AID 1346977); also: nearly all actives have a fitted effect of over 50% in size; also: potency is read from the fitted curve at half-maximal effect
Method in brief: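 In each well, the PXR reporter HepG2 line was checked for viability: CellTiter-Fluor reagent added 23hr post-dosing, fluorescence read after 1hr incubation at 37C.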

Measured: Potency
% is scaled to controls: 0 for no effect and ±100 for the full control effect.

Chain of Thyrotropin-releasing hormone receptor (Homo sapiens) (P34981 whole entry, looked up): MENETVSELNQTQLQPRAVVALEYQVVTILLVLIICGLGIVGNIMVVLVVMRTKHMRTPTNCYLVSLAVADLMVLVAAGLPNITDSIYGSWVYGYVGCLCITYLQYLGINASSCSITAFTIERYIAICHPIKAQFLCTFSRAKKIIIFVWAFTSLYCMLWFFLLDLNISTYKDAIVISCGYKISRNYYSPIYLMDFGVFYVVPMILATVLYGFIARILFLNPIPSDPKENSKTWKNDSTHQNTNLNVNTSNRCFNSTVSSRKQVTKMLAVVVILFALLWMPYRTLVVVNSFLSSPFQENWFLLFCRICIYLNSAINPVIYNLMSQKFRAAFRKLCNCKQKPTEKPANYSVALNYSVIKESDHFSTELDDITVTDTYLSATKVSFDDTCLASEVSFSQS
Chain of Progesterone receptor (Homo sapiens) (P06401 whole entry, looked up): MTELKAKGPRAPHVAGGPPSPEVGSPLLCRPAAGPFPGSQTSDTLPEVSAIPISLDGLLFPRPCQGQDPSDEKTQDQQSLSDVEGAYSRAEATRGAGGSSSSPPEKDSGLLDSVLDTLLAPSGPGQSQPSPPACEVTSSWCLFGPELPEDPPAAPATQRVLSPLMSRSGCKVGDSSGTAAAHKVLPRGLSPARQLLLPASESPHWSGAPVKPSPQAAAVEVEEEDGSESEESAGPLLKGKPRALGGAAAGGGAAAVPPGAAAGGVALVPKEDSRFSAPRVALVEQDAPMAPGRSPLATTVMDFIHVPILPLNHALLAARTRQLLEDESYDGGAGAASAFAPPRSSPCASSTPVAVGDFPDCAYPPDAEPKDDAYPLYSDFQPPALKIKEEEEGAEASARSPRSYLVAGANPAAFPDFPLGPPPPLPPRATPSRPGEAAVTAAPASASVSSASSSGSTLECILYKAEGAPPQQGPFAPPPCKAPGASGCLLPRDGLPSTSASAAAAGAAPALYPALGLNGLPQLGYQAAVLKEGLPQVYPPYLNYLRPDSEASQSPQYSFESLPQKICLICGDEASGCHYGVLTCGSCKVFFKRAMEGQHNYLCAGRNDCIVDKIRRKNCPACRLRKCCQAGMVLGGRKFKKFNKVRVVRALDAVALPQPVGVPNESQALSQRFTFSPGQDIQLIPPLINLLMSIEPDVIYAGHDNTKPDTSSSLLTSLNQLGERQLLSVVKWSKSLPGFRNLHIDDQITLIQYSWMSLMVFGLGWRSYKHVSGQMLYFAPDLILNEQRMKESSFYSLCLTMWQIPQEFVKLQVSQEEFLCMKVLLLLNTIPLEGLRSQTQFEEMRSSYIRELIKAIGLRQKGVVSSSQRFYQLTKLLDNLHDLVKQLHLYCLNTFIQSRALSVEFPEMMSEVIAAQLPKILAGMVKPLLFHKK

CCCCCC=O
inactive: all assays above

C/C=C/C(=O)N(CC)c1ccccc1C
inactive: all assays above

CCCOCCO
inactive: all assays above

CN(C)/N=N/c1nc[nH]c1C(N)=O
inactive: all assays above

Nc1ccc2c(c1)C(=O)c1ccccc1C2=O
not listed: [10]
inactive: all other assays above

C=CC(C)(O)CCC=C(C)C (stereo not given)
inactive: all assays above

O=C(O)CCCC(=O)O
inactive: all assays above

C=CCOC(=O)C(=C)C
inactive: all assays above

CCCCCCC(C)O (stereo not given)
inactive: all assays above

COC(=O)CC(=O)OC
inactive: all assays above

c1ccc2c(c1)[nH]c1ccccc12
active: [2] 26.8 µM
not listed: [9]
inactive: all other assays above

Cc1ccc(S(=O)(=O)O)cc1C
inactive: all assays above

COc1ccc(C(=O)c2ccccc2O)c(O)c1
active: [2] 27.2 µM and 23.7 µM
inactive: all other assays above

CN(C)CCCN1c2ccccc2Sc2ccc(Cl)cc21
active: [2] 43.3 µM and 21.1 µM | [3] 27.3 µM and 29.8 µM | [4] 30.6 µM and 23.7 µM | [10] 27.3 µM and 26.6 µM
inactive: all other assays above

Nc1ccc(O)c(N)c1
active: [10] 44.7 µM
inactive: all other assays above

Cc1ccc2c(c1)C(=O)OC2=O
not listed: [9]
inactive: all other assays above

O=C1OC2(c3ccccc31)c1cc(I)c(O)c(I)c1Oc1c2cc(I)c(O)c1I
active: [10] 7.78 µM [middle of 4 runs]
not listed: [9]
inactive: all other assays above

CC(C)[C@@H]1CC[C@@H](C)CC1=O
not listed: [8] | [9]
inactive: all other assays above

NC[C@H](O)c1ccc(O)c(O)c1
not listed: [8] | [9]
inactive: all other assays above

CCC(Cc1c(I)cc(I)c(N)c1I)C(=O)O (stereo not given)
not listed: [9]
inactive: all other assays above

CC(=O)Oc1c(C)c(C)c2c(c1C)CC[C@@](C)(CCC[C@H](C)CCC[C@H](C)CCCC(C)C)O2
not listed: [9]
inactive: all other assays above

c1ccc2c(c1)ccc1cc3c(ccc4ccccc43)cc12
not listed: [9]
inactive: all other assays above

COc1ccc2nc(N)sc2c1
not listed: [8] | [9]
inactive: all other assays above

CC[C@]12CCCN3CCc4c(n(c5ccccc45)[C@@](O)(C(=O)OC)C1)[C@@H]32
not listed: [8] | [9]
inactive: all other assays above
